± gives the standard deviation of the averaged measurements.

The experiment concerns Drosophila virilis antennal basiconic sensillum AB4. Description: odor-evoked OSN spike response (post minus pre-stimulus); higher = stronger neuronal excitation. Conditions: odor dilution: 10^-4. As for the experimental part: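 Single sensillum recordings from antennal basiconic sensilla of D. virilis. A 500 ms pulse of odorant (10^-4 in mineral oil or DMSO) was delivered; the response is the change in spike frequency between the 1 s pre- and post-stimulus windows (spikes/s).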
Take `C[C@H]1CCC[C@@]2(C)CCCC[C@]12O` [geosmin]: the “odor-evoked OSN spike response” value stood at 102 ± 21 spikes/s.

The values are drawn from the supplement of paper PMC10477191.
